Compound activity as filed in PubChem.
MITF TRPM1 HTS – activators of MITF-driven TRPM1 promoter reporter, primary screen, cell-based, SK-MEL-5, luciferase, single point; 0.75% of 300,000 active; SK-MEL-5 TRPM1-promoter luciferase, 24 h; % of positive control, neutral wells = 0; activation, % at 12.5 µM;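 active means mean activation of at least 80% with every replicate also reaching 80%; inconclusive means mean reaches 80% but some replicate falls short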
C2C12 statin – suppressors of statin myotoxicity in C2C12 myotubes, primary screen, cell-based, single point, plate reader; C2C12 myotubes + simvastatin, ATP luminescence, 48 h; scaled: DMSO 0, geranylgeraniol control 100; 0.78% of 330,000 active; rescue of ATP level, % at 7.49 µM;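 active means mean ATP rescue above about 67%, or every replicate alone reaching that limit, limit read from the data, passing the limit was not always enough; inconclusive means no clear call, values can overlap the other calls; inactive means mean under the limit and some replicate under it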;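 further: myotubes were challenged with 10 µM simvastatin during compound exposure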
esBAF inh – Bmi1 luciferase reporter increase in mESCs, primary screen, esBAF inhibitor project, mouse ES cells, Bmi1 luciferase knock-in, single point | 24 h; 100% = twice the neutral-well signal | reporter increase, % at 12.5 µM | 2% of 350,000 active; in the data active means activation above about 40%; inconclusive means no clear call, values can overlap the other calls;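 further: a rise in the Bmi1 reporter signal indicates esBAF inhibition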
Wnt act – Wnt/beta-catenin pathway activators, primary screen, cell-based, plate reader, single point; Wnt/beta-catenin reporter cell assay, activator; activation, % at 9.35 µM; 1.2% of 300,000 active; in the data active means activation above about 30%, passing the limit was not always enough; inconclusive means no clear call, values can overlap the other calls
Hits are given with their value; . = inactive; ? = inconclusive; / = no result shown. The list is not random: actives were taken first. Their share in the collection is about 3%.

SMILES	MITF TRPM1 HTS	C2C12 statin	esBAF inh	Wnt act
Cc1c(C(=O)NCc2ccco2)sc2nc(-c3ccccc3)cn12	/	.	48	.
CCS/C(N)=N/N=C/c1cc(C)ccc1O	.	/	/	/
O=C(CSc1nnc(-c2ccco2)o1)NC1CCCCC1	/	.	.	.
O=C(N/N=C/c1c[nH]c2ccccc12)c1cccs1	/	/	/	43
CCCCOC(=O)CSc1nc(N)c(C#N)c(-c2ccc(OCC)cc2)c1C#N	.	/	/	.
O=C(COc1ccc(Cl)cc1Br)NC(=O)NC1CCCC1	152.2	.	72.1	54.2
O=C(NCC[C@H]1CC[C@@H](NS(=O)(=O)c2ccc(Cl)cc2)[C@@H](CO)O1)c1ccccc1F	/	.	.	/
Cc1noc(C)c1S(=O)(=O)Nc1ccc2c(c1)C(=O)N([C@@H](C)CO)C[C@H](C)[C@@H](CN(C)S(=O)(=O)c1ccccc1)OCCCC[C@H](C)O2	/	/	.	/
Cc1cc(C)n(-c2ccc(C(=O)Nc3ccc4c(c3)OCCO4)cc2)n1	.	.	56	/
Brc1ccc(OCc2nc3ccccc3[nH]2)cc1	100	.	?	36
N/C(=N\OC(=O)c1ccccc1Cl)c1cccnc1	.	.	.	/
COc1ccc(-c2cc(=O)c3c(O)cc(O)cc3o2)cc1	112	.	.	64
CCc1ccc(NC(=S)N2CCN(C)CC2)cc1	.	/	/	.
C[C@@H]1CN([C@@H](C)CO)C(=O)c2cccc(NC(=O)CCCCCC(=O)Nc3ccccc3N)c2O[C@H]1CN(C)S(=O)(=O)c1ccc(Cl)cc1	/	.	.	/
CCCCOC(=O)c1ccc(O)cc1	.	.	.	.
N#CCCCC#Cc1ccc2c(c1)COc1c3ccccc3nn1-2	.	.	.	.
CCCC#Cc1ccc2c(c1)O[C@@H](CN(C)CC1CCOCC1)[C@@H](C)CN([C@@H](C)CO)S2(=O)=O	/	.	.	/
CCCC#Cc1ccc2c(c1)O[C@@H](CN(C)C(=O)C1CCCCC1)[C@H](C)CN([C@H](C)CO)S2(=O)=O	/	.	.	/
c1csc(CSc2nc3ccccc3s2)c1	98	/	/	/
C[C@@H]1CN([C@H](C)CO)C(=O)c2cc(NC(=O)C3CC3)ccc2O[C@H]1CN(C)C(=O)Nc1ccc(F)cc1	/	.	.	/
COCC1CCCN(C(=O)c2cc(COc3ccc(C(C)=O)cc3)on2)C1 (stereo unspecified)	.	.	70	36
Cc1ccc(S(=O)(=O)Nc2cccc3c2O[C@H](CN(C)C(=O)Nc2ccc4c(c2)OCO4)[C@@H](C)CN([C@H](C)CO)C3=O)cc1	/	.	49	/
O=C(NCCOC(=O)c1ccncc1)c1ccccc1	.	87	.	/
Cc1cc(-c2nc3ccccc3s2)ccc1N	/	/	/	.
CCOC(=O)c1ccc(Nc2ncnc3nc[nH]c23)cc1	121	.	.	56
SMILES	MITF TRPM1 HTS	C2C12 statin	esBAF inh	Wnt act
COC(=O)C(Cc1ccc(OC(=O)c2ccccc2C)cc1)N1Cc2ccccc2C1=O (stereo unspecified)	.	/	/	/
CCOC(=O)c1cnc(SCC(C)C)nc1N	109	.	52	70
COCC(=O)N(C)C[C@H]1Oc2ncc(C#CC(C)(C)O)cc2C(=O)N([C@@H](C)CO)C[C@H]1C	/	.	.	/
C[C@@H]1CN([C@@H](C)CO)C(=O)c2cc(NC(=O)c3ccncc3)ccc2O[C@@H](C)CCCCO[C@H]1CN(C)S(=O)(=O)c1ccc(F)cc1	/	/	.	/
CCCn1nnc(NC(=O)c2cccc(OCC)c2)n1	.	.	.	.
C[C@@H]1CN([C@H](C)CO)C(=O)c2cc(NC(=O)Nc3ccccc3)ccc2O[C@@H](C)CCCCO[C@H]1CN(C)S(=O)(=O)c1cccs1	/	/	.	/
C[C@@H]1CN([C@H](C)CO)C(=O)c2cc(/C=C/c3ccccc3)cnc2O[C@H]1CN(C)C	/	.	.	/
Cc1ccc(SCCSc2nc(C)cc(=O)[nH]2)cc1	.	.	.	34
Cc1ccc(C(=O)Nc2ccc(S(=O)(=O)N3CCOCC3)cc2)cc1C	/	.	.	.
C[C@H](CO)N1C[C@H](C)[C@@H](CN(C)C(=O)Cc2ccccn2)Oc2ncc(-c3cncnc3)cc2C1=O	/	.	.	/
CC(C)NC(=O)Nc1ccc2c(c1)C(=O)N([C@H](C)CO)C[C@@H](C)[C@H](CN(C)Cc1ccc3c(c1)OCO3)OCCCC[C@@H](C)O2	/	/	.	/
N/C(=N\OC(=O)c1cccc(Cl)c1)c1cccnc1	.	.	73.4	/
Nc1nnc(/C=C/c2ccccc2Cl)s1	/	/	/	55
Cc1ccc(Cl)c(OCC(=O)Nc2cccnc2)c1	101	.	.	.
O=C(Nc1nccs1)c1ccc(N2CCOCC2)c([N+](=O)[O-])c1	.	.	.	42.6
CCc1nnc(NC(=O)C2COc3ccccc3O2)s1 (stereo unspecified)	.	/	/	/
CCOc1ccc(C(=O)Nc2ccc3c(c2)OCCO3)cc1[N+](=O)[O-]	.	/	/	.
CC(C)NC(=O)N(C)C[C@H]1Oc2cc(C3=CCCC3)ccc2S(=O)(=O)N([C@@H](C)CO)C[C@@H]1C	/	.	.	/
CC(=O)Nc1ccc(NC(=O)COC(=O)c2ccco2)cc1	.	/	/	.
CNc1nc(-c2ccc([N+](=O)[O-])cc2)cs1	90	/	45	.
CN(C)/C=C(/C(=O)c1ccccc1Cl)S(=O)(=O)c1ccccc1	/	/	.	/
COc1ccc(OCc2cc(C(=O)N3CCSCC3)no2)c(Cl)c1	?	/	/	.
C[C@H]1CN([C@@H](C)CO)C(=O)c2cccc(NS(=O)(=O)c3ccccc3)c2O[C@@H]1CN(C)C(=O)Nc1ccc2c(c1)OCO2	/	.	57	/
Cc1nc(-c2ccc(Cl)cc2)sc1C1(C)CC(c2ccccc2)=NO1 (stereo unspecified)	.	.	58.9	.
COc1ccc(NC(=O)Cc2ccccc2)cc1	.	.	57	36
SMILES	MITF TRPM1 HTS	C2C12 statin	esBAF inh	Wnt act
O=C(CCNC(=O)c1ccc(Cl)cc1)Nc1ccc(F)cc1F	.	/	/	.
Cc1cc(/C=N\NC(=O)c2cccs2)c(C)n1-c1ccc2ncccc2c1	.	/	72	.
C=CCSc1nc(=O)n2ccc(C)cc2n1	.	.	.	.
CCSc1nnc(NC(=O)C(C)(C)C)s1	.	.	51.3	.
COc1ccc(CCNC(=O)C2CCC(CNc3c(N4CCCC4)c(=O)c3=O)CC2)cc1OC (stereo unspecified)	.	86	.	.
Cc1ccc(NS(=O)(=O)c2ccc(-c3ccc(=O)[nH]n3)o2)cc1Cl	.	137	.	.
C[C@@H]1CN([C@@H](C)CO)C(=O)c2cccc(NC(=O)Nc3ccc(C(F)(F)F)cc3)c2O[C@@H]1CN(C)Cc1ccncc1	/	.	.	/
COc1ccc(NC(=O)N(C)C[C@@H]2Oc3ccc(NC(=O)CCC(F)(F)F)cc3CC(=O)N([C@@H](C)CO)C[C@@H]2C)cc1	/	.	.	/
Cc1ccccc1NC(=O)c1sc2nc(N3CCOCC3)c3c(c2c1N)CCCC3	.	.	54	.
